Test results taken from ChEMBL document CHEMBL4513216, “Probing the Open Global Health Chemical Diversity Library for Multistage-Active Starting Points for Next-Generation Antimalarials” (ACS Infect Dis, 2020).
The whole screen tested about 69,000 compounds, of which about 8,600 (12%) showed an effect of 50% or more. The full list was thinned out, with strong results kept by preference.

These compounds were tested on Plasmodium berghei (assay: Screen against P. berghei liver stage (PbLuc), transformed with Luciferase, at 10uM). Details: tested at 10 uM.
Format: functional, HepG2
`C[C@@H]1CN(c2nc(N)nc3c2CCC3)CC[C@@]1(O)C1CCC1` gave an INHIBITION of 83.3%.
For `CN1CCN(C(=O)Cc2ccsc2)Cc2cccnc21`, the INHIBITION was 64.9%.
`CCNc1nc(-c2cccnc2)c(-c2ccnc(N3CCCC3)n2)s1` showed an INHIBITION of 48.6%.
With `Cn1cc(CN2CCC3(CCC(C(=O)NCC4CC4)C3)CC2)cn1` (stereo unspecified) the INHIBITION was 20.1%.
Work on `CN(C)CCOC1CC2(CCN(c3cnccn3)CC2)c2ccccc21` (stereo unspecified) yielded an INHIBITION of 31.9%.
`CN(Cc1ccncc1)C1CC2(CCN(Cc3ccccn3)CC2)C1` gave an INHIBITION of 28.7%.
`Cn1nc2c(cc1=O)CN(Cc1nc(-c3ccco3)no1)CC2` gave an INHIBITION of -7.31%.
For `COc1ccc(-c2cc(CN)nc3ccnn23)cc1`, the INHIBITION was 35.2%.
`O=C(C1CCCCC1)N1CCN(Cc2nc(-c3ccco3)no2)CC1` was tested, and the INHIBITION was 23.7%.
For `O=C(CSC1=NS(=O)(=O)c2cc(F)ccc2N1)c1ccccc1`, the INHIBITION was 10.2%.
In the case of `CC(C)N(Cc1cccc(Cl)c1)Cc1nc2c(cnn2C)c(=O)[nH]1`, the INHIBITION is reported as 15.6%.
In the case of `COc1ncc(Cl)c(NCc2ccc([S+](C)[O-])cc2)n1` (stereo unspecified), the INHIBITION is reported as 61.1%.
`CCN1CC[C@@]2(C(=O)N3CCOCC3)CCN(S(=O)(=O)CC)CC[C@@H]12` gave an INHIBITION of 17.4%.
Work on `CN(Cc1ccc(Br)c2cccnc12)S(C)(=O)=O` yielded an INHIBITION of -17.85%.
For `CN(CCNC(=O)c1cnc(-c2ccncc2)nc1)S(C)(=O)=O`, the INHIBITION was 25.1%.
For `c1ccc(NC[C@@H]2CCC[C@@H]3CN(Cc4cccnc4)C[C@@H]32)nc1`, the INHIBITION was 32.2%.
Work on `CCn1ncc2c1CCCC2NCc1ccc2c(c1)CCO2` (stereo unspecified) yielded an INHIBITION of 5.03%.
For `O=C(c1sccc1Br)N(Cc1cccnc1)C1CC1`, the INHIBITION was 25.2%.
With `N#CCCN(Cc1ccco1)C(=O)c1ccc(OCC2CC2)cc1` the INHIBITION was 69.5%.
For `COCCCN1C(=O)CC[C@H]2CN(Cc3ncc[nH]3)CC[C@H]21`, the INHIBITION was 38.8%.
`CNc1cncc(C2CCCN2C(=O)c2ccc3c(c2)OCCO3)n1` (stereo unspecified) gave an INHIBITION of 30.8%.
Compound `CCc1cnc(CNc2cccc3c2CCN(S(=O)(=O)CC)C3)o1` has an INHIBITION of 39.6%.
With `Cc1cc(CNC2(c3ccc(Cl)cc3)CC2)no1` the INHIBITION was 16.8%.
With `Cc1nc(C2CCN(C(=O)c3cscn3)CC2)c2sccn12` the INHIBITION was 17.4%.
With `Cc1cccc(-c2nccn2-c2cccc(CC(=O)O)c2)n1` the INHIBITION was 11.9%.
`CC(O)(CNC(=O)c1c(F)cccc1Cl)c1ccco1` (stereo unspecified) was tested, and the INHIBITION was 55.6%.
For `CC(C)C(=O)Nc1cc(C(=O)NC2CC(C)(C)NC(C)(C)C2)nn1C`, the INHIBITION was 44.6%.
Compound `CC(C)CNC(=O)CNc1c(NCc2ccccn2)c(=O)c1=O` has an INHIBITION of -8.8%.
For `CCNC(=O)CN1CCC(OCC2CCCO2)CC1` (stereo unspecified), the INHIBITION was 68.8%.
`O=c1[nH]c(N2CCOCC2)nc2c1CN(Cc1cccnc1)CC2` showed an INHIBITION of -4.51%.
`CC(C1CC1)N(C)C(=O)c1ccc(-n2ncc(C#N)c2N)cc1` (stereo unspecified) was tested, and the INHIBITION was -61.4%.
In the case of `COc1ccc(C)cc1CCNS(C)(=O)=O`, the INHIBITION is reported as -18%.
Work on `Cc1c2c(C(F)F)cc(SCC(=O)O)nc2nn1C` yielded an INHIBITION of 15.9%.
`O=C(NCc1ccc(N2CC=CC2)cc1)Nc1nnc(C2CC2)s1` showed an INHIBITION of 3.87%.
`COCC(=O)N1CCC2(CC1)CN(CC1CC1)c1ccc(F)cc12` was tested, and the INHIBITION was 77.4%.
`CC(C)S(=O)(=O)C(C)C(=O)NCc1ccccc1OCc1ccccc1` (stereo unspecified) showed an INHIBITION of 42.5%.
With `CCOCCCNC(=O)c1nn(CC)cc1Cl` the INHIBITION was 7.9%.
With `CS(=O)(=O)N1CCO[C@@H]2CN(C(=O)N3CCCC3)CC[C@@H]2C1` the INHIBITION was 43.9%.
`CCc1nnc2ccc(N3CCN(S(=O)(=O)c4ccc(Cl)s4)CC3)nn12` gave an INHIBITION of 32.3%.
In the case of `COC(=O)N1CC(C)=C(C)CN1C(=O)Nc1cccc(Cl)c1`, the INHIBITION is reported as -28.6%.
Compound `CCCC(NC(=O)c1ccc(C)cc1C)c1nnn[nH]1` (stereo unspecified) has an INHIBITION of 43.1%.
For `Cc1ccccc1C(=O)NC[C@@H]1CCN(C(=O)C2(O)CCCC2)C[C@H]1O`, the INHIBITION was 69.3%.
`CCn1ncc(CN(C)C(=O)c2ccn(C)n2)c1C` showed an INHIBITION of 30%.
Compound `CC(C)C1=NOC2(CCN(Cc3c[nH]c4ccccc34)CC2)C1` has an INHIBITION of 75.6%.
`Cc1nccnc1N1Cc2cnn(Cc3ccc(F)cc3)c2C1` was tested, and the INHIBITION was 39.1%.
`CCc1ccc(S(=O)(=O)N2CC3(COC(C)(C)OC3)C2)s1` was tested, and the INHIBITION was 42.7%.
Compound `Cc1ccc(C(=O)N2CC(C(N)=O)O[C@H](C)C2)c(F)c1` (stereo partly specified) has an INHIBITION of -110%.
In the case of `O=C(c1cc(Cl)c[nH]c1=O)N1C[C@H]2CC[C@@H](C1)N(Cc1ccccc1)C2`, the INHIBITION is reported as -28.7%.
In the case of `CC(c1ccc(Cl)cc1)N1CCN(CCS(C)(=O)=O)CC1` (stereo unspecified), the INHIBITION is reported as 48.5%.
For `Cn1nc(C2CCN(C(=O)c3cccs3)CC2)c2cccnc21`, the INHIBITION was 47.2%.
`Cc1nnc(C(C)N(C)Cc2c(C)nn(-c3ccccc3)c2C)o1` (stereo unspecified) showed an INHIBITION of -10.8%.
`Cn1ccnc1C(=O)NC[C@@H]1OC[C@H]2CN(S(C)(=O)=O)CC[C@H]21` was tested, and the INHIBITION was 64.7%.
`Cc1nn(C)c(Cl)c1C1CCCN1CC(=O)Nc1cccnc1` (stereo unspecified) showed an INHIBITION of 21.6%.
With `O=c1cc(CN2CCCC2)nc2n1CCCN(Cc1ccoc1)C2` the INHIBITION was -19.5%.
In the case of `COCCNC(=O)[C@H]1CN(Cc2csc(C)n2)C[C@H]2OCC[C@@H]12`, the INHIBITION is reported as 24.9%.
For `CCC(CO)N(Cc1cccnc1)C(=O)c1ccoc1C` (stereo unspecified), the INHIBITION was 3.13%.
